In PubChem BioAssay AID2550 (Johns Hopkins Ion Channel Center, 2010):
About 380 (0.12%) of roughly 310,000 compounds were called active. This is one part of a sample in which actives are shown more often than they occur.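 How the source made its calls: active means B-score of the integrated fluorescence ratio above library mean plus 3 SD, and starting fluorescence ratio within library mean plus 5 SD; inactive means the rest.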

target: Short transient receptor potential channel 6 (Mus musculus) (UniProt Q61143); assay: small molecules opening TRPC6 cation channel – cell-based, HEK293, membrane potential dye, primary screen (AID 2550); conditions: HEK293-TRPC6 membrane potential dye fluorescence, at 10 µM; hits give high values;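 further: higher score means more depolarization so channel activation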
Sequence (Q61143 whole entry, looked up): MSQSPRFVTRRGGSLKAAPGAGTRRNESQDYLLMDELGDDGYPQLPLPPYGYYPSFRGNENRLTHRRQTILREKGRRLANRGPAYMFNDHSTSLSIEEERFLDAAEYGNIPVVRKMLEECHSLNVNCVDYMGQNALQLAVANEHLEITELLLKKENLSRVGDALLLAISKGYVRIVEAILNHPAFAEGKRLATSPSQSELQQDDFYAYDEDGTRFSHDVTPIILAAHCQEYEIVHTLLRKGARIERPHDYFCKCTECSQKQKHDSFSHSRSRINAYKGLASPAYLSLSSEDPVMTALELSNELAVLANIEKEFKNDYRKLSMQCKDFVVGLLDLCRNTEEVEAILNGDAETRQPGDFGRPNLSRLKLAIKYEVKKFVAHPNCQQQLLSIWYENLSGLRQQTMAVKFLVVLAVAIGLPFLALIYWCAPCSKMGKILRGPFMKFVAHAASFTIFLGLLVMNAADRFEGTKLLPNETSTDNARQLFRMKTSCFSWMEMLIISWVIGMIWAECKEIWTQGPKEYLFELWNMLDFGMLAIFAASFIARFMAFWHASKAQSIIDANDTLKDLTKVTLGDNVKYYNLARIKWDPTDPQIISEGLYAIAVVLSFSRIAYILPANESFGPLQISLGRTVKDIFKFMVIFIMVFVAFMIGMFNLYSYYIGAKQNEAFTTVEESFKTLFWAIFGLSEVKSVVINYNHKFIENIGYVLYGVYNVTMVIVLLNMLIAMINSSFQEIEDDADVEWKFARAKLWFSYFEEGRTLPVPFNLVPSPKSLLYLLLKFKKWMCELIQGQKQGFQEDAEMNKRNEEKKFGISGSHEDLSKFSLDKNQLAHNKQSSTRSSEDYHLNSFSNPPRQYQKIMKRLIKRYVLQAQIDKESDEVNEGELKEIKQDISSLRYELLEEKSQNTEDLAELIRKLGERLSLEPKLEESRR

Row | Structure (SMILES) | B-score
1 | CCC(C)N1C(=O)S/C(=C/c2ccc(Sc3nc4ccccc4[nH]3)o2)C1=O (stereo not drawn) | inactive
2 | CCn1cc(C(=O)N2CC=C(c3ccccc3)CC2)c(=O)c2ccc(C)nc21 | inactive
3 | CN(C)c1ccnc2sc(C(=O)c3ccccc3)c(N)c12 | inactive
4 | CCc1ccc2nc(Nc3ncc(C(C)=O)c(C)n3)nc(C)c2c1 | inactive
5 | CCOC(=O)/C(N=Nc1cc(C(=O)O)cc(C(=O)O)c1)=C(\O)CCl | inactive
6 | CCOC(CNC(=O)C(=O)NCC(c1ccco1)N1CCN(c2ccc(OC)cc2)CC1)OCC (stereo not drawn) | inactive
7 | CN(C)C(CNC(=O)c1ccc(S(=O)(=O)NCc2ccco2)cc1)c1ccccc1 (stereo not drawn) | inactive
8 | COc1c(O)ccc2c1CN1CCc3cc4c(cc3C1C2)OCO4 (stereo not drawn) | inactive
9 | CCOC(=O)C1=C(O)/C(=C/c2cc(C)n(-c3ccccc3)c2C)N=C1C | inactive
10 | CCOc1ccc(S(=O)(=O)N2CCC(C(=O)NCc3ccccn3)CC2)cc1Cl | inactive
11 | CCOC(=O)c1sc2nc(CSc3ccccc3)[nH]c(=O)c2c1C | inactive
12 | Cc1nc2c(-c3ccc(F)cc3)c(C)nn2c(C)c1CCC(=O)NCc1ccco1 | inactive
13 | CCn1cc(/C=C(\NC(=O)c2cc(OC)c(OC)c(OC)c2)C(=O)N2CCN(C)CC2)c2ccccc21 | inactive
14 | O=C(CSc1nnc(Cn2cnc3ccccc32)o1)c1ccccc1 | inactive
15 | COc1ccc(-c2nnc(NC(=O)CS(=O)(=O)c3ccc(Cl)cc3)o2)c(OC)c1 | 13.4 (active)
16 | CCO/C=C1\C(=O)N(c2ccc(OCC)cc2)C(=O)c2ccccc21 | inactive
17 | CCc1ccc2oc(=O)cc(CN3CCCCC3C)c2c1 (stereo not drawn) | inactive
18 | FC(F)(F)c1cccc(-c2cc3ccccc3nc2N2CCCC2)c1 | inactive
19 | Cc1ccc(N(CCC(=O)O)S(=O)(=O)c2cccc(C(F)(F)F)c2)cc1 | inactive
20 | CCC(c1nnc(SCC(=O)NNC(=O)c2ccccc2)n1Cc1ccccc1)N(C)C (stereo not drawn) | inactive
21 | CCOC(=O)c1nc(-c2ccc3c(c2)OCO3)[nH]c1C | inactive
22 | CCOc1ccc(NC(=O)CN(C)CC(=O)Nc2cccc(Cl)c2C)cc1OCC | inactive
23 | C=CCN1C(=NC(=O)COc2ccccc2)SC2CS(=O)(=O)CC21 (stereo not drawn) | inactive

Row | Structure (SMILES) | B-score
24 | CC(C)(C)n1nnnc1C(c1ccccc1F)N1CCN(C(=O)c2ccco2)CC1 (stereo not drawn) | inactive
25 | COc1ccccc1CN1CCN(C(c2ccccc2)c2ccccc2)CC1 | inactive
26 | O=c1[nH]oc(O)c1-c1ncc(C(F)(F)F)cc1Cl | inactive
27 | O=C(COc1ccc(S(=O)(=O)N2CCOCC2)cc1Cl)N1CCOCC1 | inactive
28 | CC(=O)c1ccc(NC(=O)C(C)NCc2ccc(Cl)cc2)cc1 (stereo not drawn) | inactive
29 | CN(c1ccccc1)c1ccc(/C=c2\s/c(=C(/C#N)C(=O)C(C)(C)C)n(Cc3ccco3)c2=O)cc1 | 33.3 (active)
30 | CC(C)NC(=O)c1ccc(Sc2ccccc2)c([N+](=O)[O-])c1 | inactive
31 | CCCCCCn1cc(C(=O)O)c(=O)c2cc(F)c(N3CCCCC3)cc21 | 12.2 (active)
32 | Nc1ccc(SCCN2C(=O)c3ccccc3C2=O)cc1 | inactive
33 | CCCCc1c(O)nc2n(c1=O)CCS2 | inactive
34 | OCc1nc(CO)n(Cc2ccccc2)n1 | inactive
35 | CN1CCN(CCCCOc2ccccc2-c2ccccc2)CC1 | inactive
36 | Cc1cc(Nc2ccc(C(=O)N3CCCCC3)cc2)c2cccc(C)c2n1 | inactive
37 | Cc1ccc(S(=O)(=O)/N=C(\CN2CCOCC2)N2CCOCC2)cc1 | inactive
38 | CC(C)(C)NCc1cc(Br)ccc1OC1CCCC1 | inactive
39 | Cc1ccc(S(=O)(=O)c2nnn3c2nc(N2CCN(c4ccccn4)CC2)c2ccccc23)cc1 | inactive
40 | Nc1ccc(Cl)c(S(=O)(=O)Nc2ccccc2Cl)c1 | inactive
41 | O=C(c1ccc(Cl)cc1)n1cnc2ccccc21 | inactive
42 | CN(C(=O)CC(NC(=O)c1ccccc1)(c1ccccc1)c1ccccc1)c1ccccc1 | inactive
43 | Cc1ccc(CNC(=O)c2ccccc2CCc2ccccc2)cc1 | inactive
44 | CC1=C(N2CCN(c3ncccn3)CC2)CCC1=O | inactive
45 | CC(O)c1ccc(OCCN(C)c2ccccn2)cc1 (stereo not drawn) | inactive
46 | CC(C)(C)n1nnnc1C(c1ccc2ncccc2c1)N1CCSCC1 (stereo not drawn) | 12.7 (active)

Row | Structure (SMILES) | B-score
47 | CCN(CC)CCNCc1ccc(OCc2ccc(Cl)nc2)c(OC)c1 | inactive
48 | COc1cc(OC)c(C2=NOC(C(=O)Nc3c(C)n(C)n(-c4ccccc4)c3=O)C2)cc1Cl (stereo not drawn) | inactive
49 | CC(=O)c1cc2c(cc1NC(=O)CN1CCCCCC1)OCO2 | inactive
50 | CCC(C(=O)OCC(=O)Nc1ccccc1-c1ccccc1)c1ccccc1 (stereo not drawn) | inactive
51 | COc1cc2c(cc1OC)C(C(=O)NCc1ccco1)C1c3ccccc3CCN1C2=O (stereo not drawn) | inactive
52 | COc1cccc(CNC(=O)C2CC(=O)N(C3CCCCCCC3)C2)c1 (stereo not drawn) | inactive
53 | Cc1cccc(NC(=O)Nc2ccc3c(c2)OCO3)n1 | inactive
54 | CCOCCCNCc1ccc(OCc2ccc(F)cc2)c(OC)c1 | inactive
55 | O=C(Nc1ccccc1Cl)c1ccccc1S(=O)(=O)c1ccccc1[N+](=O)[O-] | inactive
56 | CCn1ccnc1CNC(=O)CC1C(=O)NCCN1Cc1ccc(F)cc1Cl (stereo not drawn) | inactive
57 | COc1ccc(NC(=O)CS(=O)(=O)c2ccccc2)cc1 | inactive
58 | CNc1nc(Nc2ccc(C)c(Cl)c2)nc(N)c1[N+](=O)[O-] | inactive
59 | O=C(CC1C(=O)NCCN1C(=O)c1ccc([N+](=O)[O-])cc1)Nc1cccc(Cl)c1 (stereo not drawn) | inactive
60 | Cc1cccc(CCNS(=O)(=O)c2ccc3c(c2)NC(=O)CO3)c1 | inactive
61 | Cc1ccc(CNC(=O)Cn2c(=O)c3sccc3n(Cc3cccc([N+](=O)[O-])c3)c2=O)cc1 | inactive
62 | CN(C)c1ccc(/C=C2\NC(=S)N(Cc3ccccc3)C2=O)cc1 | 22.1 (active)
63 | C#CC(C)(C)NC(=O)c1cnc(-c2ccccc2)nc1-c1ccccc1 | inactive
64 | CC(C)Cc1oc(C(=O)O)cc1CN | inactive
65 | O=C1CC2(CC(c3ccc(Cl)cc3)=NO2)C(=O)N1c1ccccc1 (stereo not drawn) | inactive
66 | CCOc1ccc(S(=O)(=O)N2CCCCCC2)c2ccccc12 | inactive
67 | CCN(CC)C(=O)N1CCN(C(=O)c2ccc(C)cn2)CC1 | inactive
68 | COc1cccc2c1CCC(NC(C)=O)C2=O (stereo not drawn) | inactive
